# Experimental data reported in PubChem BioAssay (Tox21).
# Inconclusive results are not listed. A call without a number means that no potency is given here. Calls of active or inactive are those of the source. The call rests on the fitted dose curve; in most records, active means well fitted cell-killing curve with a large enough effect in the repeat runs; inconclusive means weak or mixed curves, or effect the other way; inactive means flat fitted curve, though single readings scatter.
# What was measured:
# [1] = cAMP Responsive Elements (CRE) small molecule antagonists, cell-based qHTS assay: qHTS cell viability counter screen (AID 2060913); conditions: CRE-bla HEK293T viability, CellTiter-Glo luminescence, 5 h; series mostly up to 92.4 µM; further: nearly all actives have a fitted effect of over 40% in size
# In short: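 Cytotoxicity read in the same wells as the CRE-bla HEK293T antagonist assay: after 3 h compound with 0.25 uM NKH477 final and 2 h beta-lactamase substrate, CellTiter-Glo luminescence measured.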
# [2] = cAMP Responsive Elements (CRE) small molecule agonists, cell-based qHTS assay: qHTS cell viability counter screen (AID 2060914); conditions: CRE-bla HEK293T viability, CellTiter-Glo luminescence, 5 h; series mostly up to 92.4 µM; further: nearly all actives have a fitted effect of over 50% in size
# In short: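 In the same wells as the reporter read, viability of CRE-bla HEK 293T cells was quantified by CellTiter-Glo luminescence after a 3 h compound exposure.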
SMILES,Potency [1],Potency [2]
CCCCCCCCCCCC[N+](C)(C)CC(=O)[O-],inactive,inactive
CCOC(=O)CC,inactive,inactive
CN(C)CC[C@@H](c1ccc(Br)cc1)c1ccccn1,inactive,inactive
CCCc1nc2c(C)cc(-c3nc4ccccc4n3C)cc2n1Cc1ccc(-c2ccccc2C(=O)O)cc1,inactive,inactive
CCO[Si](CCC#N)(OCC)OCC,inactive,inactive
